High-throughput results deposited in PubChem by National Center for Advancing Translational Sciences (NCATS).
Sampled rows, rich in hits. Any-hit rate of the full collection: about 2.4%.
Pol eta inh-1 = blocks human DNA polymerase eta activity. 1.2% of 390,000 active. Q9Y253. AID 588591. recombinant Pol eta, fluorescent DNA replication assay. Potency, µM (titrated, usually from 114 µM), for inactives: top-dose activity change, negative = inhibition, actives largely listed as inhibitors; further: potency means the concentration at half of the fitted maximal effect; on the % scale 0 is the no-effect control and ±100 the full control effect
Target sequence (Q9Y253 whole entry, looked up): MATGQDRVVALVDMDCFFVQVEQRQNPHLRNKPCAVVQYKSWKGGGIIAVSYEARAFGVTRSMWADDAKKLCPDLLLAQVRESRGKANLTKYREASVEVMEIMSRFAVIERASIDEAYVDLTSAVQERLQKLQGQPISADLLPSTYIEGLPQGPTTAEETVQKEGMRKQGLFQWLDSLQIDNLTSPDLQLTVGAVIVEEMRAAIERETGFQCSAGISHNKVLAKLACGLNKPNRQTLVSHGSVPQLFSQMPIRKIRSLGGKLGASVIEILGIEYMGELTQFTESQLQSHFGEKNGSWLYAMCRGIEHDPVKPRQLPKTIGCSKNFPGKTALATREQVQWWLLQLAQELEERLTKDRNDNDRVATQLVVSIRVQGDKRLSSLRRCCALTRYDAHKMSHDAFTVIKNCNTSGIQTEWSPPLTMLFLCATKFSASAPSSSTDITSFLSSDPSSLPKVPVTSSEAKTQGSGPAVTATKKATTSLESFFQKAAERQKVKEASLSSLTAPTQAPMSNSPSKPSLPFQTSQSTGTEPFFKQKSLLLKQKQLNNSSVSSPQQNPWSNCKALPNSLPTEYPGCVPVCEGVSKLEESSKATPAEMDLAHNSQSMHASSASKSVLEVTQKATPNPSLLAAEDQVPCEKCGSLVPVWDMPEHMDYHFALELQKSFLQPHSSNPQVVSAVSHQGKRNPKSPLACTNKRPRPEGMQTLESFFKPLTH
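Pol eta (10 nM) was preincubated with compounds for 15 min at room temperature, after which fluorescent replication substrate (50 nM final) was added to start the reaction. Fluorescence was read kinetically at 0 and 10 min.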
TDP1 block = blocks human tyrosyl-DNA phosphodiesterase 1 | Q9NUW8 | recombinant TDP1, AlphaScreen DNA substrate cleavage | 0.28% of 350,000 active | Potency, µM (doses to about 130 µM), for the others: at the highest dose activity change, negative = inhibition, hits mostly inhibitors; further: potency means the concentration at half of the fitted maximal effect; on the % scale 0 is the no-effect control and ±100 the full control effect; nearly all actives have a fitted effect of over 40% in size
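E. coli-derived human Tdp1, 1 nM final. Cpd preinc 15 min RT; substrate 15 nM final, 5 min RT; AS bead mix 10 ug/ml final, 10 min RT. Signal loss = tyrosine-FITC cleavage. No-enzyme wells = max signal.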
Pol kappa inh-1 = DNA polymerase kappa (human) inhibition; 0.53% of 400,000 active; Potency, µM (highest dose often 107 µM), inactives show top-dose activity, negative = inhibition, most hits filed as inhibitors; purified Pol kappa, fluorescent DNA synthesis assay, 10 min; further: potency means the concentration at half of the fitted maximal effect; on the % scale 0 is the no-effect control and ±100 the full control effect
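Fluorescent qHTS in 1536-well format: enzyme (10 nM) and compound sat 15 min at room temperature before 50 nM substrate (final) was added. Signal taken at 0 and 10 min; no-enzyme buffer wells were negative controls.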
Pol iota inh = DNA polymerase iota (human) inhibition; Q9UNA4; Pol iota fluorescent replication assay, 10 min; Potency, µM (doses to about 115 µM), without a hit: at the top dose activity, negative = inhibition, most hits filed as inhibitors; 1% of 390,000 active; further: potency means the concentration at half of the fitted maximal effect
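Fluorescent replication assay read twice, at 0 min and 10 min after adding 50 nM (final) substrate. Enzyme (10 nM) and compounds were first incubated 15 min at room temperature; enzyme-free buffer wells were negative controls.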
Pol beta inh = DNA polymerase beta (human) inhibition; Pol beta primer extension/strand displacement, fluorescence kinetic; Potency, µM (highest dose often 114 µM), for the others: at the top dose activity change, negative = inhibition, actives largely listed as inhibitors; 1.3% of 340,000 active; P06746; AID 485314; further: potency means the concentration at half of the fitted maximal effect; on the % scale 0 is the no-effect control and ±100 the full control effect
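Curves were derived by four-parameter Hill fits of normalized qHTS data. The kinetic fluorescent primer-extension read was taken at 0 and 10 min after 50 nM substrate, following a 15 min room-temperature preincubation of 10 nM enzyme with compounds.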
GALK confirm = galactokinase (human) inhibition, confirmation. shares compounds with Pol eta inh-1. purified GALK, Kinase-Glo ATP depletion luminescence. Potency, µM (highest dose often 115 µM), for the others: at the highest dose activity, negative = inhibition, hits mostly inhibitors. 70% of 150 active
Redox cycling = generates H2O2 by redox cycling, flagging GALK artifacts; shares compounds with Pol eta inh-1; Phenol red-HRP H2O2 redox cycling, absorbance 600 nm; Potency, µM (highest dose often 115 µM), inactives show at the highest dose activity change, negative = H2O2 signal, usual class: inhibitors; 40% of 150 active; AID 2035
HEK293 viability = counter-screen for GALK inhibitors: HEK293 cell cytotoxicity; Potency, µM (doses to about 46.1 µM), for the others: at the top dose activity change, negative = cytotoxicity, hits mostly inhibitors; AID 2547; 10% of 170 active; HEK-293 viability, ATP luminescence (CellTiter-Glo), 24/48 h; shares compounds with Pol eta inh-1; further: potency means the concentration at half of the fitted maximal effect; on the % scale 0 is the no-effect control and ±100 the full control effect
Pol kappa inh-2 = Pol kappa (human) inhibition, cherry-pick confirmation; shares compounds with Pol eta inh-1; purified Pol-kappa, fluorescent strand-displacement substrate; Potency, µM, hits mostly inhibitors; 76% of 920 active; AID 720501; further: potency means the concentration at half of the fitted maximal effect
Pol eta inh-2 = Pol eta (human) inhibition, cherry-pick confirmation; Pol eta primer extension, TAMRA/BHQ fluorescence, 10 min; Potency, µM, most hits filed as inhibitors; shares compounds with Pol eta inh-1; 64% of 2,600 active; AID 720502; further: potency means the concentration at half of the fitted maximal effect
Starred values were filed as active, the others as inactive; ? = inconclusive; · = no result given; [ ] = remark or other dose. The call rests on the fitted dose curve; in most records, active means well fitted curve in the direction sought with a large enough effect; inconclusive means small, poorly fitted or top-dose-only effect, or another doubt; inactive means no such curve, though single readings can be large; an effect the other way counts as inactive or inconclusive.

SMILES | Pol eta inh-1 | TDP1 block | Pol kappa inh-1 | Pol iota inh | Pol beta inh | others
O=C(C=C1SCCS1)/C=C/c1ccco1 | 18µM* | · | ? | 35µM* | 22µM* | Pol eta inh-2=?
CC1C=CC(C)C(C(=O)O)C1C(=O)O (stereo not drawn) | 2.5µM* | · | 40µM* | ? | 5.6µM* | Pol eta inh-2=5.4*
Cc1ccccc1-c1n[nH]c(=S)n1/N=C/C=C/c1ccco1 | 22µM* | · | 18µM* | 7.9µM* | -71% | Pol eta inh-2=76*
CCc1ccc(S(=O)(=O)/N=C2\C=CC(=O)c3ccccc32)cc1 | · | 8% | · | · | 17%
O=[N+]([O-])c1ccc(Cl)c(S(=O)(=O)Nc2ccc(S(=O)(=O)N3CCOCC3)cc2)c1 | -15% | 2% | 0% | 131% | -1%
CC(=O)c1ccc(-n2c(CCC(=O)O)ccc2-c2cccs2)cc1 | ? | -2% | -17% | ? | ?
COC1=C(N)C(=O)c2nc(-c3nc(C(=O)O)c(C)c(-c4ccc(OC)c(OC)c4O)c3N)ccc2C1=O | 3.5µM* | -3% | 50µM* | 0.89µM* | 10µM* | GALK confirm=?;Redox cycling=0.94µM*;HEK293 viability=0.013µM*
Clc1ccccc1OCc1nnc(-c2ccccc2Br)o1 | 1% | -10% | -5% | -1% | 6%
Cc1cc(NC(=O)CN2CCC(O)CC2)nc2c1c(=O)oc1ccccc12 | -17% | 0% | -19% | 15% | 0%
Nc1ccc(Br)c2cccnc12 | ? | 5% | 2% | ? | 20% | Pol eta inh-2=?
CCCN1CNc2c(c(=O)[nH]c(=S)n2CCc2ccccc2OC)C1 | · | 1% | 5% | 9% | ·
CCNc1nc(NCC)n2c(SCC(=O)Nc3ccc(F)cc3)nnc2n1 | 14µM* | 6%[0.505 µM] | ? | 20µM* | · | Pol kappa inh-2=60*;Pol eta inh-2=67*
O=[N+]([O-])c1cc(Br)cc(C=Nc2ccc3c(c2)OCO3)c1O | 79µM* | 9% | ? | ? | 25µM* | Pol eta inh-2=76*
COc1cc(/C=C2\C(=N)N3N=C(S(C)(=O)=O)SC3=NC2=O)ccc1OS(=O)(=O)c1ccc(C)cc1 | 32µM* | -17% | ? | 20µM* | 100µM* | Pol eta inh-2=48*
O=C(O)c1cc(C(=O)O)cc(N2C(=O)CSC2=S)c1 | ? | -8% | 89µM* | 22µM* | 2% | Pol kappa inh-2=?;Pol eta inh-2=30*
CCOC(=O)C1=C(C)N(C)C(=S)NC1c1ccccc1 (stereo not drawn) | -17% | 1% | -1% | 147% | 1%
CCOc1cc2sc(N3CCC(C(=O)Nc4ccc(C)cc4C)CC3)nc2cc1Br | -25% | 2% | 6% | 17% | -12%
CCOc1ccc(CCNC(=O)c2cn(CC)c3ccc(S(=O)(=O)N4CCCCCC4)cc3c2=O)cc1OCC | -27% | 5% | -8% | 29% | ?
COc1cccc(-c2nc3c(c(C)nn3-c3ccccc3)c3cc(OC)c(OC)cc23)c1 | -11% | -9%[12.3 µM] | -8% | -18% | 34%
O=C(c1ccccc1O)N(Cc1cccs1)Cc1cccs1 | · | -4% | · | · | ·
O=C(NCc1ccco1)c1c(Cl)cccc1Cl | 5% | · | · | · | ·
COc1ccc2c(c1OC)C(=O)OC2Nc1nc(-c2cc3cc(Br)ccc3oc2=O)cs1 (stereo not drawn) | -10% | · | -20% | ? | ? | Pol eta inh-2=?
CCc1ccccc1N(C)C(=O)c1cn(CC(C)C)c(=O)c2cc(OC)c(OC)cc12 | -11% | 6% | 9% | 0% | 20%
CCc1ccc(/C=C(/C#N)c2nc(-c3ccc(C)cc3)cs2)cc1 | -11% | -11% | 2% | -3% | -3%
CNc1ccc(C=C2c3ccccc3-c3ccccc32)cc1 | · | · | -11% | 10% | ·
SMILES | Pol eta inh-1 | TDP1 block | Pol kappa inh-1 | Pol iota inh | Pol beta inh | others
COc1ccccc1C1=Nn2c(nnc2-c2ccccc2C)SC1 | · | 10% | · | · | ·
OC[C@@H](O)C(O)[C@H](O)[C@@H](O)CO (stereo partly drawn) | · | 6% | 5%[60.1 µM] | · | ·
COc1cc(/C=N/Nc2ccccn2)ccc1O | -15% | · | -10% | 29% | -14%
Cc1c(OC(C)C(=O)NC(Cc2c[nH]c3ccc(O)cc23)C(=O)O)ccc2c1oc(=O)c1ccccc12 (stereo not drawn) | 20µM* | · | ? | 45µM* | 2.5µM* | Pol eta inh-2=?
Fc1cc(Br)ccc1Nc1c2c(nc3nc(-c4cccs4)nn13)CCCC2 | -17% | 7% | -4%[60.1 µM] | -15% | 0%
O=[N+]([O-])c1cc(Br)c(O)c(/C=N/Nc2nnnn2-c2cccc3ccccc23)c1 | 71µM* | 12% | -21% | -19% | ? | GALK confirm=30µM*;Redox cycling=-2%;HEK293 viability=-1%
Cc1ccc(C)c(-c2ccc(C(=O)O)o2)c1 | · | -6%[234 µM] | -16% | · | ·
COc1ccc(N2CCN(CCCNC(=O)c3nnc(Cc4ccc(F)cc4)o3)CC2)cc1 | -19% | 1% | -11% | -12% | -3%
Cc1cc(/C=C/c2ccnc3ccccc23)ccc1N(C)C | · | · | -5% | -5% | ·
COc1cccc(-c2cc(C(=O)NC3CC3)c3ccccc3n2)c1 | -19% | 2% | 0% | 37% | 27%
Cc1cn(C2CC3OCC(NC(=O)C(Cc4ccccc4)NC(=O)OC(C)(C)C)C3O2)c(=O)[nH]c1=O (stereo not drawn) | · | 4% | 14% | 31% | ·
Cc1ccc(S(=O)(=O)N2CCN(c3nc(-c4ccc(CN5CCNCC5)s4)nc4ccccc34)CC2)cc1 | · | · | -7% | -14% | ·
